From PubChem BioAssay
Pf growth 96h = P. falciparum growth inhibition at 96 hours; AID 504834; Potency, µM (highest dose often 28.7 µM), for the others: at the highest dose activity change, negative = inhibition, most hits filed as inhibitors; P. falciparum luciferase reporter growth, 96 h; hit rate 6.9% among 320,000; also: potency is read from the fitted curve at half-maximal effect; % is scaled to controls: 0 for no effect and ±100 for the full control effect
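P. falciparum expressing integrated firefly luciferase, in erythrocytes at 2% hematocrit, 0.05% parasitemia, incubated with compounds 96 h at 37 C, 5% CO2. Growth inhibition read as loss of luminescence; two-generation exposure targets delayed-death apicoplast inhibitors.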
Cycloheximide cs = counter-screen for Shiga toxin inhibitors: cycloheximide protein synthesis inhibition. max response, %. hit rate 12% among 300,000. AID 2314. cell reporter, cycloheximide protein synthesis inhibition counterscreen; in the data active = max response mostly above about 13%, no sharp cut-off; inactive = mostly below about 14%; also: read at 38.3 µM for the half of the compounds with a filed dose; 0% is about no effect
Shiga inhibitor = Shiga toxin inhibition | Vero cells, Shiga toxin protein synthesis inhibition reporter | inhibition, % at 38.7 µM | hit rate 9.2% among 290,000 | AID 2315; in the data active = inhibition mostly above about 28%, no sharp cut-off; inactive = mostly below about 43%; also: 0% is about no effect
SARS PLpro yeast = inhibitors of SARS-CoV papain-like protease in yeast. hit rate 0.19% among 330,000. Potency, µM (series often up to 32.9 µM), for the others: at the top dose activity, positive = growth rescue, actives largely listed as activators. S. cerevisiae expressing SARS-CoV PLpro, growth rescue; calls by dose curve; also: potency is read from the fitted curve at half-maximal effect; 0% is about no effect; nearly all actives have a fitted effect of over 55% in size
NS1 inh = inhibitors of influenza NS1 protein function. Potency, µM (doses to about 46.1 µM), without a hit: top-dose activity, positive = more growth. hit rate 0.4% among 270,000. AID 2326; calls by dose curve; also: potency is read from the fitted curve at half-maximal effect; actives are rising curves; nearly all actives have a fitted effect of over 50% in size
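In this qHTS, NS1 from influenza A is expressed in budding yeast, where it slows growth. Cells are switched from glucose to 2% galactose medium (pH 6.0, -URA), treated with compound, and growth recovery is read at OD600.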
Pf growth 48h = P. falciparum growth inhibition at 48 hours (one generation); Potency, µM (top dose mostly 28.7 µM), inactives show at the top dose activity change, negative = inhibition, actives largely listed as inhibitors; AID 504832; P. falciparum luciferase growth in erythrocytes, 48 h; hit rate 5.9% among 310,000; also: potency is read from the fitted curve at half-maximal effect; % is scaled to controls: 0 for no effect and ±100 for the full control effect
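Growth was read as firefly luciferase luminescence after a 48 h, 37 C, 5% CO2 exposure of compounds to reporter-bearing P. falciparum cultures (0.1% parasitemia, 2% hematocrit final) in Albumax-supplemented RPMI 1640.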
An asterisk follows results filed as active; [ ] = dose if it differs, or a comment. In the library only some 21% were active in any assay of this set; here they are far more common. Unless noted, calls follow the shape of the dose curve; as a rule, active = well fitted inhibition curve with a large enough effect; inconclusive = small, poorly fitted or top-dose-only effect, or another doubt; inactive = no such curve, though single readings can be large or run the other way.

What do the screens show for `COc1ccc(-c2nc3n(c2C)Cc2ccccc2-3)cc1`?
Pf growth 96h: 31%; Cycloheximide cs: 39*; Shiga inhibitor: 130*; SARS PLpro yeast: -1%; NS1 inh: -8%; Pf growth 48h: 111%

How did CC1CCCN(C(=O)C2CCN(S(=O)(=O)c3ccc4c(c3)CC(C)N4C(=O)C3CC3)CC2)C1 (configuration not stated) do in these assays?
Pf growth 96h: 23%; Cycloheximide cs: 3; Shiga inhibitor: -10; SARS PLpro yeast: 1%; NS1 inh: 7%; Pf growth 48h: inconclusive

How did COc1ccc([C@]23Cc4cc(OC)c(OC)cc4C(O2)c2c(c4ccccc4oc2=O)O3)cc1 do in these assays?
Pf growth 96h: inconclusive; Cycloheximide cs: -3; Shiga inhibitor: inactive; SARS PLpro yeast: -9%[6.58 µM]; NS1 inh: 9%; Pf growth 48h: 31%[5.75 µM]

What do the screens show for `COc1ccc(O)c(CN2CCN(CCc3ccccc3)C(CCO)C2)c1` (configuration not stated)?
Pf growth 96h: inconclusive; Cycloheximide cs: 1; Shiga inhibitor: -10; SARS PLpro yeast: -2%; NS1 inh: -3%; Pf growth 48h: 0%

How did COc1ccc(NC(=O)C2C3C=CC4(O3)C2C(=O)N(CCCN2CCCC(C)C2)C4C(=O)NC2CCCCC2)cc1 (configuration not stated) do in these assays?
Pf growth 96h: inconclusive; Cycloheximide cs: -4; Shiga inhibitor: 23; SARS PLpro yeast: 0%; NS1 inh: -4%; Pf growth 48h: -11%

How did Cc1c(NC(=O)C(C)OC(=O)c2cccnc2Cl)c(=O)n(-c2ccccc2)n1C (configuration not stated) do in these assays?
Pf growth 96h: -14%; SARS PLpro yeast: 5%; Pf growth 48h: 3%

What do the screens show for `c1cnc(N2CCN(c3ncnc4c3oc3ccccc34)CC2)nc1`?
Cycloheximide cs: -2; Shiga inhibitor: 11; SARS PLpro yeast: 0%; NS1 inh: -16%; Pf growth 48h: 33%

What do the screens show for `O=c1[nH]c2cc3c(cc2cc1C(c1nnnn1Cc1ccccc1)N1CCCc2ccccc21)OCO3` (configuration not stated)?
Pf growth 96h: 28%; Cycloheximide cs: 16*; Shiga inhibitor: 44*; SARS PLpro yeast: -10%; NS1 inh: 6%; Pf growth 48h: 1%

What do the screens show for `CCCCNC(=O)c1c(N)n(/N=C/c2ccccn2)c2nc3ccccc3nc12`?
Pf growth 96h: 1.5µM*; Cycloheximide cs: 14; Shiga inhibitor: 9; SARS PLpro yeast: -5%; NS1 inh: inconclusive; Pf growth 48h: 25%

What do the screens show for `Cc1ccc(C)c(-c2cc(C(=O)Nc3cccnc3)c3ccccc3n2)c1`?
Pf growth 96h: 2.1µM*; Cycloheximide cs: 0; Shiga inhibitor: -8; SARS PLpro yeast: -6%; NS1 inh: -52%; Pf growth 48h: 12µM*

How did CC(C)NC(=S)N1CCN(C/C=C/c2ccccc2)CC1 do in these assays?
Pf growth 96h: inconclusive; Cycloheximide cs: -3; Shiga inhibitor: -4; SARS PLpro yeast: 0%; NS1 inh: -2%; Pf growth 48h: -6%

What do the screens show for `COc1ccc(CC(=O)Nc2nccs2)cc1OC`?
Pf growth 96h: 18%; Cycloheximide cs: -6; Shiga inhibitor: -11; SARS PLpro yeast: 7%; NS1 inh: -7%; Pf growth 48h: inconclusive

What do the screens show for `O=C(CCl)Nc1cc(-c2ccccc2)nn1-c1ccccc1`?
Pf growth 96h: 6.6µM*; Cycloheximide cs: 28*; Shiga inhibitor: 7; SARS PLpro yeast: 23%; NS1 inh: -108%

Results for O=C(CC(Nc1ccc(Cl)cc1)C(=O)O)c1ccccc1 (configuration not stated) ?
Pf growth 96h: 321%; Cycloheximide cs: 54*; Shiga inhibitor: 42*; SARS PLpro yeast: 2%; NS1 inh: -5%; Pf growth 48h: 333%

How did O=C(COc1ccccc1F)Nc1ccc(S(=O)(=O)NCc2ccco2)cc1 do in these assays?
Pf growth 96h: inconclusive; Cycloheximide cs: 40*; Shiga inhibitor: 40; SARS PLpro yeast: 5%; NS1 inh: -8%; Pf growth 48h: -9%

What do the screens show for `O=C(O)Cc1sc(Nc2ccccc2)nc1-c1cccs1`?
Pf growth 96h: 113%; Cycloheximide cs: 26*; Shiga inhibitor: 65*; SARS PLpro yeast: -2%; NS1 inh: -36%; Pf growth 48h: 60%

Results for O=C(COc1ccccc1Cl)N1CCN(c2ccccn2)CC1 ?
Pf growth 96h: inconclusive; SARS PLpro yeast: -1%; Pf growth 48h: -10%

What do the screens show for `O=C(Nc1cccc(Cl)c1)N(Cc1nc2ccccc2c(=O)[nH]1)C1CCCC1`?
Pf growth 96h: 4%; Cycloheximide cs: 10; Shiga inhibitor: 22; SARS PLpro yeast: -6%; NS1 inh: -2%; Pf growth 48h: -8%

What do the screens show for `Cc1ccc(/C=C2\SC(=O)N(CCC(=O)N3CCN(C)CC3)C2=O)cc1`?
Pf growth 96h: inconclusive; Cycloheximide cs: 27*; Shiga inhibitor: 45*; SARS PLpro yeast: 3%; NS1 inh: -5%; Pf growth 48h: 26%
